The list is not random: actives were taken first. Their share in the collection is about 4.8%.
AI-2 QS mod = Vibrio harveyi AI-2 quorum sensing modulators, primary screen, JMH597 strain, luminescence/OD600 ratio; Vibrio harveyi JMH597 AI-2 luminescence/OD600 ratio, 9 h; hits give low values; strain lacks LuxN and CqsS sensors; 0 = neutral-control median; activity change, % at 7.5 µM; 300,000 compounds, 0.4% hits; in the data active means activity change below about -75%, passing the limit was not always enough;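 further: luminescence divided by OD600 gain over 9 h not by final OD600 alone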
Mot1-301 SUMO = yeast Mot1-301 growth rescue at high temperature, primary screen, SUMOylation pathway inhibitor project, S. cerevisiae, ATP luminescence, 38.5C; S. cerevisiae Mot1-301 growth rescue; percent above DMSO median, 100 means doubled; growth rescue, % at 18.8 µM; 320,000 compounds, 1% hits;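 active means every valid replicate shows activation above 250% relative to neutral control wells; inactive means the rest, any valid replicate at or below 250%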;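 further: OY570 slx delta 5 strain wells were the positive control but not used for scaling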
HIF act = HIF pathway transcriptional activators, primary screen, cell-based, U2OS HRE-luciferase, luminescence | AID 1910, 2009 | 300,000 compounds, 0.32% hits | U2OS HRE-luciferase reporter; normalized: DMSO 0%, desferrioxamine 100% | activation, % at 7.5 µM (by protocol);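 active means mean activation of at least 10% of the iron chelator positive control signal, with at least half of replicates also reaching 10%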
ALR inh = inhibitors of human ALR sulfhydryl oxidase, primary screen, biochemical, H2O2 detection, HRP-luminol luminescence, single point; FAD-linked sulfhydryl oxidase ALR (Homo sapiens), P55789; purified ALR, DTT oxidation; inhibition, % (concentration not given with the values); 290,000 compounds, 3.8% hits; AID 485317, 2010;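 active means mean replicate inhibition above about 79%, with every replicate also reaching it, limit read from the data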
Target sequence (P55789 whole entry, looked up): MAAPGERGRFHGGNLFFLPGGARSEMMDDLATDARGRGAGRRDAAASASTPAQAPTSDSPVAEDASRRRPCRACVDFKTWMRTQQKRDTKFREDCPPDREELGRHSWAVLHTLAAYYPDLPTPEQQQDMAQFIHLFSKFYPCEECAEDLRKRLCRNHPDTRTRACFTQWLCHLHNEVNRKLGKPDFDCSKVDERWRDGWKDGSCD
Mot1 SUMO dose = growth restoration of Mot1-301 yeast on galactose, dose response, SUMO pathway inhibitor project, whole organism, S. cerevisiae, ATP luminescence, cherry-picked samples; growth activity, percent, % at 42 µM; shares compounds with Mot1-301 SUMO; S. cerevisiae Mot1-301 galactose growth, 24 h; -100 = growth of slx-deleted rescue strain; AID 493004, 2010; 2,300 tested, under 10 active;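 active means Signal drops as the depositor expects, and the fitted half-maximal dose is no more than ten times the top valid tested dose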;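 further: more negative values mean stronger growth rescue toward the control strain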
* = called active by the depositor; ? = inconclusive; · = no result given; + = active, no number.

SMILES	AI-2 QS mod	Mot1-301 SUMO	HIF act	ALR inh	Mot1 SUMO dose
Cc1ccc(C(=O)NCCNC(=O)c2ccco2)cn1	9	-26	-1	0	·
O=C(CCNC(=O)c1ccc(Br)cc1)NCc1ccccc1F	·	812*	0	2	-1
Cc1ccc(NC(=O)CCn2c(=S)oc3ccccc32)cc1F	10	2	0	2	·
O=[N+]([O-])c1ccccc1/C=N/n1c(-c2cccnc2)n[nH]c1=S	32	-6	-26	31	·
Cc1cccc(NC(=O)CC(C)(C)C)c1	-1	3	-2	0	·
c1ccc2cc(C3CCCCC3)ncc2c1	·	738*	·	-1	0
O=C1c2ccccc2C(=O)N1CCSc1ccccc1	-16	+	5	-5	0
CCOC(=O)c1cc(=O)c2c([N+](=O)[O-])ccc(OC)c2o1	31	-14	-1	-2	·
CN(C(=O)Cn1cc([N+](=O)[O-])ccc1=O)C1CCCCC1	·	15	·	-3	·
Cc1ccc(NC(=O)C(=O)NCC2CCCN2S(=O)(=O)c2cccs2)cc1 (configuration not stated)	10	464*	0	-7	0
Cc1ccc(CN2CC(C(=O)NCCC3=CCCCC3)CC2=O)cc1 (configuration not stated)	·	7	·	-7	·
Cc1nc(SCc2nc3c(O)cccc3[nH]2)c2oc3ccccc3c2n1	·	-8	·	1	·
O=C(NNC(=S)Nc1ccc(F)cc1)c1cccc([N+](=O)[O-])c1	23	7	1	·	·
Cc1ccccc1-n1ncc2c([N+](=O)[O-])cc([N+](=O)[O-])cc21	39	421*	0	-37	-1
CCN(CC1COc2ccccc2O1)C(=S)NCCCN(C)C (configuration not stated)	5	+	-1	-5	0
COc1cc(/C=N/NC(=S)NCc2ccco2)cc(OC)c1OC	-1	498*	0	11	-1
O=C(CSc1nc2ccccc2s1)Nc1nccs1	18	23	0	-9	·
Cc1ccc(NC(=O)N[C@H](C(=O)O)C(C)C)c(C)c1	14	830*	0	·	0
Cc1nc2ccccc2c2ncccc12	16	613*	-3	0	-1
Cc1ccc(CSCC(=O)Nc2c(C)n(C)n(-c3ccccc3)c2=O)cc1	26	48	0	-8	·
O=S(=O)(NCc1ccc(Cl)cc1)c1cnc[nH]1	14	+	0	-7	1
CC(=O)Nc1ccc(-c2csc(NC(=O)C3CC(=O)N(c4ccc5c(c4)OCCO5)C3)n2)cc1 (configuration not stated)	20	508*	-1	-6	-1
COc1ccc(N(CC(=O)NCc2ccc(C)cc2)S(=O)(=O)c2c(C)nn(C)c2C)cc1	7	585*	·	-5	0
COc1ccc(NS(=O)(=O)c2ccc(Cl)c(C(=O)O)c2)cc1S(=O)(=O)N1CCCCC1	25	-8	2	·	·
Cc1cc(C)c2cc(C)c3nnc(SCC(=O)NCc4ccc5c(c4)OCO5)n3c2c1	35	621*	0	13	0
SMILES	AI-2 QS mod	Mot1-301 SUMO	HIF act	ALR inh	Mot1 SUMO dose
CCCNCc1cc(OCC)c(OCC(N)=O)cc1Br	8	766*	-1	-5	0
Cc1cc(NC(=O)CCC(=O)N(c2cccnc2)C(C(=O)NC2CCCC2)c2ccccc2)no1 (configuration not stated)	38	+	-2	1	0
Cc1nn(C)cc1S(=O)(=O)Nc1ncccn1	22	598*	0	-6	0
C/C(=N\NC(=O)c1cccc(S(=O)(=O)N2CCOCC2)c1)c1ccc(OCC(=O)N(C)C)cc1	12	-19	0	22	·
C=CCOc1ccc(C(=O)O)cc1Cl	23	-17	0	0	·
COc1ccccc1N1CCN(C(=O)C2CCN(S(=O)(=O)c3ccc(C)cc3)CC2)CC1	27	989*	0	7	0
CCc1nn(CC(=O)NCCCN2CCN(C)CC2)c(=O)c2cc3sccc3n12	22	251	0	-2	·
CCN(CC)C1CCN(C(=O)c2cc(COc3ccc(-n4cncn4)cc3)on2)C1 (configuration not stated)	13	512*	0	-6	0
COc1cc(/C=N/n2cnnc2)ccc1OCc1ccccc1	9	540*	2	0	1
COC/C=C/C1=CC2=CC(=O)C(C)(OC(=O)c3cnc4ccccc4n3)C(=O)C2=CN1CCOC (configuration not stated)	33	519*	-3	-19	0
CCN(CC(=O)Nc1c(F)cccc1F)C(=O)C1CCN(C(=O)Nc2ccccc2)CC1	·	-14	·	·	·
CCOC(=O)C1=C(C)NC(C)=C(C(=O)OCC)C1C(=O)OCC(=O)NCc1ccccc1OC	·	2	·	-1	·
Cc1oc(-c2ccccc2F)nc1CS(=O)(=O)CC(=O)NC1CCCC1	14	-22	0	37	·
C/C(=N\NC(=S)Nc1ccccc1C)c1cc2ccccc2o1	9	0	0	-9	·
Cn1cnnc1-c1cccc(NS(=O)(=O)c2ccc(N3CCCC3=O)cc2)c1	5	+	0	-1	1
CN(c1ccccc1)c1ccc(/C=C/[N+](=O)[O-])cc1	?	804*	-4	·	-3
Clc1ccc(-c2nc(-c3cc4cc(Cl)ccc4o3)cs2)cc1	14	-16	0	-7	·
COc1cccc(Cn2cnc3c(NS(=O)(=O)c4ccc(Cl)cc4Cl)c(C)c(C)cc32)c1	-2	-6	0	-10	·
CCOC(=O)c1cnc2c(-c3ccccc3)c(-c3ccccc3)nn2c1C	17	166	0	-6	·
CCCCn1c2nc3ccccc3nc2c2c(=O)n(CCC)cnc21	6	731*	0	-3	0
Cc1ccc(C(=O)NC(NC(=O)c2ccc(C)cc2)C(Cl)Cl)cc1	9	378*	3	-16	0
CCOCCCNC(=O)C(c1ccc(OC)cc1)N(Cc1ccc2c(c1)OCO2)C(=O)CNC(C)=O (configuration not stated)	17	442*	-7	-1	1
O=C(CSc1ccccn1)Nc1ccc(NC(=O)CSc2ccccn2)cc1	7	2	0	-20	·
Cc1cccc(C(=O)Nc2ccc(S(=O)(=O)Nc3nc(C)cc(C)n3)cc2)c1	13	7	0	0	·

Compound activity deposited in PubChem BioAssay by Broad Institute.
